Results as given in PubChem BioAssay.
Records with an inconclusive call do not appear. Active and inactive are the calls of the source.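 How the source made its calls, unless noted: active means normalized viability below 100% at a tested concentration; inactive means the rest.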

Experiments:
[1] = viability loss in pontine glioma line – cell-based, SU-DIPG-XVII, MIPE5.0, CellTiter-Glo, qHTS, dose response (AID 1347060; cut-off not given, nearly all actives have AC50 up to about 26 µM;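 further: cells exposed to compound for 48 hours before viability readout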); conditions: CellTiter-Glo ATP luminescence
[2] = viability loss in pontine glioma line – cell-based, SU-DIPG-XIII, MIPE4.0, CellTiter-Glo, qHTS, dose response (AID 1347061; cut-off not given, nearly all actives have AC50 up to about 37 µM;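 further: cells exposed to compound for 48 hours before readout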); conditions: CellTiter-Glo ATP luminescence
[3] = viability loss in pontine glioma line – cell-based, JHH-DIPG-1, MIPE4.0, CellTiter-Glo, qHTS, dose response (AID 1347062; cut-off not given, nearly all actives have AC50 up to about 27 µM;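 further: cells exposed to compound for two days before readout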); conditions: JHH-DIPG-1 viability, CellTiter-Glo ATP luminescence
[4] = viability loss in pontine glioma line – cell-based, SU-DIPG-IV, MIPE4.0, CellTiter-Glo, qHTS, dose response (AID 1347063; cut-off not given, nearly all actives have AC50 up to about 30 µM;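 further: compound exposure lasted 48 hours before the viability readout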); conditions: CellTiter-Glo ATP luminescence
[5] = viability loss in pontine glioma line – cell-based, SU-DIPG-XIII, MIPE5.0, CellTiter-Glo, qHTS, dose response (AID 1347064; cut-off not given, nearly all actives have AC50 up to about 23 µM;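 further: cells exposed to compound for 48 hours before the viability read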); conditions: CellTiter-Glo ATP luminescence
[6] = viability loss in pontine glioma line – cell-based, SU-DIPG-XXV, MIPE5.0, CellTiter-Glo, qHTS, dose response (AID 1347065; cut-off not given, nearly all actives have AC50 up to about 26 µM;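 further: cells exposed to compound for 48 hours before ATP readout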); conditions: CellTiter-Glo ATP luminescence
[7] = growth inhibition of DIPG cells – cell-based, MIPE4.0 library, CellTiter-Glo luminescence, qHTS (AID 1347066; cut-off not given, nearly all actives have AC50 up to about 30 µM;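 further: cells exposed to compound for 48 hours before readout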); conditions: SU-DIPG-VI viability, CellTiter-Glo ATP luminescence
[8] = JHH-DIPG-1 glioma cell viability, MIPE5.0 library, CellTiter-Glo luminescence, qHTS (AID 1347067; cut-off not given, nearly all actives have AC50 up to about 26 µM;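 further: cells exposed to compound for 48 hours before readout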); conditions: JHH-DIPG-1 glioma viability, CellTiter-Glo ATP luminescence
[9] = growth inhibition of DIPG cells – cell-based, MIPE5.0 library, qHTS (AID 1347068; cut-off not given, nearly all actives have IC50 up to about 30 µM;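 on IC50: cells exposed to compound for 48 hours before viability readout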); conditions: SU-DIPG-XXV viability
[10] = drug combination growth inhibition, ovarian cancer – cell-based, oncology-focused library, rucaparib conditional, profiling panel (AID 1508598); conditions: patient-derived ovarian cancer cells, CellTiter-Glo viability, 144 h, stronger effect = lower value
[11] = viability loss with induced miR-34 in A549 – imaging, A549 dox-inducible miR-34, nuclei and caspase counts, primary screen (AID 1347080;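 active means compounds whose cell count with miR-34 switched on is under 0.7 times the count with it off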); conditions: A549 miR-34 inducible, Hoechst nuclei count, 48 h
[12] = MELAS cybrid and Rieske KO viability enhancers – cell-based, MELAS cybrids, Rieske KO mouse fibroblasts, CellTiter-Glo, primary screen (AID 1508586;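 active means mean z-score across replicates of 1.96 or higher in either the MELAS or the Rieske mutant cell line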;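 further: z relative to plate mean and SD of compound and empty wells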); conditions: low glucose
[13] = at 0.000305 µM, OCI-C5x cells, with rucaparib 10 µM, 100% = cells with rucaparib alone
[14] = at 0.000305 µM, OCI-C5x cells, without rucaparib
[15] = at 0.000305 µM, OCI-P5x cells, with rucaparib 20 µM, 100% = cells with rucaparib alone
[16] = at 0.000305 µM, OCI-P5x cells, without rucaparib
[17] = at 0.00122 µM, OCI-C5x cells, with rucaparib 10 µM, 100% = cells with rucaparib alone
[18] = at 0.00122 µM, OCI-C5x cells, without rucaparib
[19] = at 0.00122 µM, OCI-P5x cells, with rucaparib 20 µM, 100% = cells with rucaparib alone
[20] = at 0.00122 µM, OCI-P5x cells, without rucaparib
[21] = at 0.00488 µM, OCI-C5x cells, with rucaparib 10 µM, 100% = cells with rucaparib alone
[22] = at 0.00488 µM, OCI-C5x cells, without rucaparib
[23] = at 0.00488 µM, OCI-P5x cells, with rucaparib 20 µM, 100% = cells with rucaparib alone
[24] = at 0.00488 µM, OCI-P5x cells, without rucaparib
[25] = at 0.0195 µM, OCI-C5x cells, with rucaparib 10 µM, 100% = cells with rucaparib alone
[26] = at 0.0195 µM, OCI-C5x cells, without rucaparib
[27] = at 0.0195 µM, OCI-P5x cells, with rucaparib 20 µM, 100% = cells with rucaparib alone
[28] = at 0.0195 µM, OCI-P5x cells, without rucaparib
[29] = at 0.0781 µM, OCI-C5x cells, with rucaparib 10 µM, 100% = cells with rucaparib alone
[30] = at 0.0781 µM, OCI-C5x cells, without rucaparib
[31] = at 0.0781 µM, OCI-P5x cells, with rucaparib 20 µM, 100% = cells with rucaparib alone
[32] = at 0.0781 µM, OCI-P5x cells, without rucaparib
[33] = at 0.313 µM, OCI-C5x cells, with rucaparib 10 µM, 100% = cells with rucaparib alone
[34] = at 0.313 µM, OCI-C5x cells, without rucaparib
[35] = at 0.313 µM, OCI-P5x cells, with rucaparib 20 µM, 100% = cells with rucaparib alone
[36] = at 0.313 µM, OCI-P5x cells, without rucaparib
[37] = at 1.25 µM, OCI-C5x cells, with rucaparib 10 µM, 100% = cells with rucaparib alone
[38] = at 1.25 µM, OCI-C5x cells, without rucaparib
[39] = at 1.25 µM, OCI-P5x cells, with rucaparib 20 µM, 100% = cells with rucaparib alone
[40] = at 1.25 µM, OCI-P5x cells, without rucaparib
[41] = at 5 µM, OCI-C5x cells, with rucaparib 10 µM, 100% = cells with rucaparib alone
[42] = at 5 µM, OCI-C5x cells, without rucaparib
[43] = at 5 µM, OCI-P5x cells, with rucaparib 20 µM, 100% = cells with rucaparib alone
[44] = at 5 µM, OCI-P5x cells, without rucaparib

Cc1nc(Nc2n[nH]c3c2CN(C(=O)N[C@H](CN(C)C)c2ccccc2)C3(C)C)c2sccc2n1
active: AC50 [1] 3.72 µM | AC50 [2] 10.5 µM | AC50 [3] 2.09 µM | AC50 [4] 2.96 µM | AC50 [5] 1.18 µM | AC50 [6] 2.09 µM | AC50 [7] 8.33 µM | AC50 [8] 2.95 µM | IC50 [9] 4.17 µM | viability [10, 23] 85.5% | viability [10, 24] 84.6% | viability [10, 26] 66.6% | viability [10, 27] 68.4% | viability [10, 28] 66.2% | viability [10, 29] 90.6% | viability [10, 30] 73.2% | viability [10, 31] 59.9% | viability [10, 32] 60.2% | viability [10, 34] 88% | viability [10, 35] 44.2% | viability [10, 36] 48.5% | viability [10, 37] 85.2% | viability [10, 38] 95.2% | viability [10, 39] 24.7% | viability [10, 40] 39.9% | viability [10, 41] 8.03% | viability [10, 42] 10.2% | viability [10, 43] 8.49% | viability [10, 44] 4.16%
inactive: viability [10, 13] 107% | viability [10, 14] 125% | viability [10, 15] 108% | viability [10, 16] 104% | viability [10, 17] 112% | viability [10, 18] 126% | viability [10, 19] 102% | viability [10, 20] 108% | viability [10, 21] 106% | viability [10, 22] 106% | viability [10, 25] 107% | viability [10, 33] 101%

c1cncc(CN2CCC(n3ncc4c(N5CCOCC5)nc(-c5ccc6[nH]ccc6c5)nc43)CC2)c1
active: AC50 [1] 7.42 µM | AC50 [2] 8.33 µM | AC50 [3] 14.8 µM | AC50 [4] 2.09 µM | AC50 [5] 16.6 µM | AC50 [6] 5.25 µM | AC50 [8] 20.9 µM | z-score ([12]; MELAS cybrid survival, CellTiter-Glo 48 h, stronger effect = higher value) 4.98
-1.65: z-score ([12]; Rieske KO mouse fibroblast survival, CellTiter-Glo 72 h)
3130: cell count ([11]; measured here: total cells without miR-34 induction)
2980: cell count ([11]; measured here: total cells with miR-34 induction, stronger effect = lower value)
inactive: outcome [9] | fold change ([11]; stronger effect = lower value, cell number ratio, induced over uninduced) 0.951
0.489: fold change ([11]; measured here: relative caspase fold change +Dox/-Dox)

C=CC(=O)N1CCC[C@@H](n2nc(-c3ccc(Oc4ccccc4)cc3)c3c(N)ncnc32)C1
active: AC50 [1] 5.9 µM | AC50 [2] 18.7 µM | AC50 [3] 23.5 µM | AC50 [4] 5.26 µM | AC50 [5] 20.9 µM | AC50 [6] 9.34 µM | AC50 [7] 16.6 µM | AC50 [8] 16.6 µM | viability [10, 13] 99.2% | viability [10, 15] 88.6% | viability [10, 16] 94.3% | viability [10, 19] 77.7% | viability [10, 20] 48.3% | viability [10, 23] 95.6% | viability [10, 27] 93.8% | viability [10, 31] 86.9% | viability [10, 35] 86.1% | viability [10, 36] 91.8% | viability [10, 39] 92.3% | viability [10, 40] 93.7% | viability [10, 43] 57.3% | viability [10, 44] 88.7%
inactive: outcome [9] | viability [10, 14] 119% | viability [10, 17] 108% | viability [10, 18] 118% | viability [10, 21] 106% | viability [10, 22] 108% | viability [10, 24] 103% | viability [10, 25] 112% | viability [10, 26] 112% | viability [10, 28] 103% | viability [10, 29] 114% | viability [10, 30] 111% | viability [10, 32] 100% | viability [10, 33] 112% | viability [10, 34] 120% | viability [10, 37] 108% | viability [10, 38] 125% | viability [10, 41] 113% | viability [10, 42] 121%
